Screening results deposited in PubChem BioAssay by National Center for Advancing Translational Sciences (NCATS).
Pf growth 48h – inhibits P. falciparum growth in the first generation, 48 h | Potency, µM (top dose mostly 28.7 µM), without a hit: top-dose activity change, negative = inhibition, usual class: inhibitors | P. falciparum luciferase growth in erythrocytes, 48 h | actives 5.9% (n = 310,000); note: potency is the fitted concentration of half-maximal effect; % is set by controls: 0 for no effect and ±100 for the full control effect
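Parasite viability was followed by luminescence of a genomically integrated firefly luciferase. Cultures held 0.1% parasitemia at 2% hematocrit (final), incubated under 5% CO2 at 37 C.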
AMA1 RON2 block – AMA1-RON2 (P. falciparum) interaction inhibition; actives 0.2% (n = 360,000); Potency, µM (top dose mostly 58.2 µM), without a hit: top-dose activity change, negative = inhibition, most hits filed as inhibitors; AlphaScreen AMA1-biotinylated RON2 peptide binding;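 note: potency is the fitted concentration of half-maximal effect; 0% = vehicle wells and -100% = peptide control; nearly all actives have a fitted effect of over 45% in size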
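AMA1 (3D7) with his tag at 25 nM final met compounds first, then biotinylated RON2 peptide at 25 nM; detection used donor plus acceptor beads, 10 µg/mL apiece, read by AlphaScreen after 30 min at room temperature.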
Shiga inhibitor – Shiga toxin inhibition; Vero cells, Shiga toxin protein synthesis inhibition reporter; inhibition, % at 38.7 µM; actives 9.2% (n = 290,000); in the data active = inhibition mostly above about 28%, no sharp cut-off; inactive = mostly below about 43%; note: 0% is about no effect
CHX counter – counter-screen for Shiga toxin inhibitors: cycloheximide protein synthesis inhibition; cell reporter, cycloheximide protein synthesis inhibition counterscreen; max response, %; actives 12% (n = 300,000); in the data active = max response mostly above about 13%, no sharp cut-off; inactive = mostly below about 14%; note: read at 38.3 µM for the half of the compounds with a filed dose; 0% is about no effect
HCV inhibitor – inhibitors of hepatitis C virus infection; Huh7.5.1 HCVcc-Cre infection, luciferase reporter, 44 h; Potency, µM (highest dose often 41.8 µM), without a hit: at the top dose activity change, negative = inhibition, usual class: inhibitors; actives 3.4% (n = 340,000); AID 651820; note: potency is the fitted concentration of half-maximal effect; % is set by controls: 0 for no effect and ±100 for the full control effect
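After 44 h co-culture of compound, cells and HCVcc-Cre (~0.5 moi), substrate is added for 15 min at room temperature and luciferase measured over 15 sec. Cells were seeded at 1,000/well and pre-cultured 4 h.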
Pf growth 96h – inhibits malaria parasite growth, 96 h; P. falciparum luciferase reporter growth, 96 h; Potency, µM (series often up to 28.7 µM), without a hit: at the highest dose activity change, negative = inhibition, actives largely listed as inhibitors; actives 6.9% (n = 320,000); note: potency is the fitted concentration of half-maximal effect; % is set by controls: 0 for no effect and ±100 for the full control effect
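Two parasite generations (96 h, 37 C, 5% CO2) of compound exposure in infected erythrocytes (0.05% parasitemia, 2% hematocrit). Luciferase-reporter P. falciparum; decreased luminescence indicates inhibited growth, aimed at apicoplast-acting delayed death.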
Numbers without * were called inactive; ? = inconclusive; . = no result shown. Most compounds without a hit are left out; they make up all but 21% or so of the library. Unless noted, calls come from the whole dose curve; as a rule, active = well fitted curve in the direction sought with a large enough effect; inconclusive = small, poorly fitted or top-dose-only effect, or another doubt; inactive = no such curve, though single readings can be large; an effect the other way counts as inactive or inconclusive.

SMILES	Pf growth 48h	AMA1 RON2 block	Shiga inhibitor	CHX counter	HCV inhibitor	Pf growth 96h
O=C(Nc1nc2c(F)cccc2s1)c1ccc([N+](=O)[O-])o1	?	11%	9	11*	-5%	?
NC(=O)NCCCC(=O)OCC(=O)c1ccc2ccccc2c1	12%	-2%	23	21*	16%	24%
CCC(C)Sc1nc2c(c(=O)[nH]c(=O)n2C)n1Cc1ccc(Cl)cc1 (stereo not drawn)	10µM*	-8%	-20	-2	-13%	.
CN(C)/C=N/C(=S)Nc1ccc(F)cc1	23%	-4%	38*	25*	7%	38%
COc1ccccc1C(=O)NC(=O)COC(=O)CN1C(=O)NC(C)(C)C1=O	10%	5%	.	.	12%	30%
CCOC(=O)c1cc2c(C)n(-c3ccc(C)cc3)c(C)c2ccc1=O	?	-23%	120*	35*	11µM*	0%
CCn1c(SCC(=O)Nc2ccc(N3CCOCC3)cc2)nnc1-c1ccco1	-1%	2%	.	.	-9%	10µM*
Cc1ccc(NC(=O)C2CCCC2)cc1Cl	.	1%	.	.	1%	.
CCC(C(=O)O)n1nc(-c2ccccc2)c2cc(Cl)ccc21 (stereo not drawn)	392%	-5%	-2	-2	11%	-19%
Cc1cc(/C=C2/SC(=S)N(c3cccc(Cl)c3)C2=O)c(C)n1-c1cccnc1	.	-20%	.	.	2.2µM*	.
Cc1cc(Cl)ccc1OCC(=O)Nc1cccc(S(=O)(=O)N2CCCC2)c1	?	-6%	.	.	7.9µM*	?
CCOC(=O)c1sc(NC(=O)Nc2ccccc2F)nc1C	-1%	5%	75*	86*	-8%	-56%
Oc1ccc2cc(Br)ccc2c1CN1CCCC1	?	36%	-6	-1	-6%	4.7µM*
COCC(C)n1c(SCC(=O)Nc2nccs2)nc2ccccc2c1=O (stereo not drawn)	25%	3%	.	.	3%	39%
Cc1ccc(S(=O)(=O)N2CCCC2CNC(=O)c2ccc(F)c(F)c2)cc1 (stereo not drawn)	10µM*	-9%	.	.	?	?
Cc1ccc(S(=O)(=O)N2CCN(C(=O)COC(=O)CSc3ccccc3)CC2)c(C)c1	-28%	-2%	.	.	13%	9%
C=CCNS(=O)(=O)NC(=O)C1=C(N2CCCC2)COC1=O	.	1%	.	.	31%	.
O=c1ccc2ccc(OCCOc3cccc(Cl)c3)cc2o1	45%	45%	66*	24*	?	31%
Cc1ccc(/C=C/C(=O)NC(=S)Nc2ccccc2C(=O)NC2CCCCC2)cc1	?	13%	-6	-1	-20%	?
Cc1cc(=O)oc2cc(OCC(=O)Nc3nccs3)ccc12	108%	6%	74*	35*	0%	384%
O=C(O)[C@H]1CCCN1	.	.	0	-5	.	.
COc1ccc(Br)cc1CNC(=O)CCCc1cn(C)c2ccccc12	-7%	?	-9	-3	?	12µM*
CCOC(=O)c1cn(CC)c2cc(N3CCCCC3)c(F)cc2c1=O	.	9%	.	.	?	.
N#Cc1ccc(S(=O)(=O)NCC(=O)OCC(=O)N2CCCC2=O)cc1	-1%	-11%	.	.	6%	21%
CCN(CC)S(=O)(=O)c1cccc(NC(=O)c2ccccc2Br)c1	10µM*	-13%	30	-1	?	?
COc1cccc(-c2csc(N3CCN(C(=S)Nc4ccccc4OC)CC3)n2)c1	?	10%	-4	2	?	?
Cc1cccc(NC(=O)CCNS(=O)(=O)c2ccc3[nH]c(=O)oc3c2)c1	5%	4%	5	-3	17%	?
CC(=O)c1ccc(OCCCC(=O)OCC(=O)Nc2ccc3[nH]c(=O)[nH]c3c2)cc1	54%	15%	.	.	-5%	35%
